Compound activity from PubChem.
HT1080 IDH1KD tx: HT-1080 IDH1 knockdown cell toxicity (counter line); HT-1080 IDH1 knockdown viability, ATP luminescence, 48 h; Potency, µM (titrated, usually from 46.1 µM), inactives show at the top dose activity, negative = toxicity, actives largely listed as cytotoxic; 360,000 tested, 2% active;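 also: potency is read from the fitted curve at half-maximal effect; 0% = DMSO wells and -100% = cell-free medium wells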
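Luminescent ATP read-out (CellTiter-Glo, 10 min at room temperature) after 48 h compound exposure at 37 °C gave viability of IDH1-knockdown HT-1080 cells. Activity was normalised to DMSO and cell-free wells, then fitted as concentration-response curves.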
TDP1 cell CPT: growth inhibition of DT40 Tdp1-/-;hTDP1 cells with camptothecin (screen for TDP1 inhibitors). 420,000 tested, 12% active. Potency, µM (titrated, usually from 46.2 µM), without a hit: at the highest dose activity change, negative = growth inhibition, most hits filed as inhibitors. chicken DT40 Tdp1-/-;hTDP1 cells + 20 nM CPT, ATP luminescence, 48 h. AID 686979; also: potency is read from the fitted curve at half-maximal effect; nearly all actives have a fitted effect of over 55% in size
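Cell growth measured by CellTiter-Glo luminescence after a minimum 48 h, 37 C compound exposure with 20 nM CPT in Tdp1-knockout DT40 cells stably expressing hTDP1, seeded 400/well; qHTS titration format.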
DT40 TDP1 no CPT: qHTS for Inhibitors of human tyrosyl-DNA phosphodiesterase 1 (TDP1): qHTS in cells in absence of CPT. DT40 Tdp1-/- hTDP1 cells, no CPT, ATP luminescence, 48 h. Potency, µM (doses to about 46.2 µM), inactives show at the top dose activity change, negative = growth inhibition, most hits filed as inhibitors. 420,000 tested, 15% active. AID 686978, 2013; also: potency is read from the fitted curve at half-maximal effect; nearly all actives have a fitted effect of over 55% in size
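A cellular qHTS used chicken DT40 cells lacking endogenous Tdp1 but carrying stably transfected human TDP1. Compounds were applied without camptothecin, and cell growth kinetics were judged by ATP-dependent luminescence after ≥48 hr.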
IL1B secr inh: blocks inflammasome-driven IL-1 beta release; AID 743279; 360,000 tested, 4.7% active; THP-1 LPS/ATP IL-1B secretion, AlphaLISA, 16 h; active compounds read low; activity change, % at 57.5 µM; in the data active = activity change below about -50%; inconclusive = mostly about -30% to -49%
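Secreted IL-1B measured by AlphaLISA bead assay after 16 h compound exposure of THP-1 cells; compounds (final up to 57.5 uM) added 1 h before LPS (250 ng/mL) and ATP (1.25 mM) stimulation; lower signal means less secretion.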
ELG1 repair inh: ELG1-dependent DNA repair inhibition | 330,000 tested, 2.3% active | Potency, µM (titrated, usually from 46.1 µM), for the others: at the highest dose activity change, negative = inhibition, actives largely listed as inhibitors | HEK293T ELG1-luciferase reporter, luminescence, 16 h; DNA damage induced by 5-fluorouridine; also: potency is read from the fitted curve at half-maximal effect; nearly all actives have a fitted effect of over 55% in size
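DMSO vehicle served as the neutral condition. Each well held 2,000 cells given 5-fluorouridine plus compound; after 16 hr at 37 °C/5% CO2, ONE-Glo was added and luciferase measured 30 min later.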
HT1080-NT tox: kills 2HG-producing HT-1080-NT fibrosarcoma cells; HT-1080-NT fibrosarcoma viability, CellTiter-Glo ATP luminescence, 48 h; Potency, µM (series often up to 46.1 µM), inactives show at the highest dose activity, negative = less viability, most hits filed as cytotoxic; 360,000 tested, 1.6% active; AID 686970;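 also: NT is the 2HG producing partner of a matched IDH1 knockdown line; potency is read from the fitted curve at half-maximal effect; 0% = DMSO-treated cells and -100% = media-only wells without cells; nearly all actives have a fitted effect of over 55% in size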
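Luminescent CellTiter-Glo readout after 48 hours of compound exposure at 37 degrees C defined viability of HT-1080-NT cells. Activity was normalized to DMSO wells and cell-free media wells; concentration-response curves were fitted and assigned curve classes.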
Starred values were filed as active, the others as inactive; u = inconclusive; x = no result shown. In the library only some 19% were active in any assay of this set; here they are far more common. Unless noted, calls follow the shape of the dose curve; as a rule, active = well fitted curve in the direction sought with a large enough effect; inconclusive = small, poorly fitted or top-dose-only effect, or another doubt; inactive = no such curve, though single readings can be large; an effect the other way counts as inactive or inconclusive. Unless noted, % is scaled to controls: 0 for no effect and ±100 for the full control effect.

SMILES | HT1080 IDH1KD tx | TDP1 cell CPT | DT40 TDP1 no CPT | IL1B secr inh | ELG1 repair inh | HT1080-NT tox
COc1cc2c(cc1OC)C(C)N(C(=O)c1cc3ccccc3o1)CC2 (centres undefined) | 5.6µM* | 8.2µM* | u | -59* | u | u
CCC(C)Nc1nc2c(c(=O)n(C)c(=O)n2C)n1Cc1ccc(F)cc1 (centres undefined) | -22% | 18µM* | u | 15 | -14% | -5%
CC1(C)Cc2nc3oc4c(=O)n(CC(=O)Nc5ccccc5)cnc4c3cc2CO1 | 0% | -27% | -18% | 63 | 12% | -1%
Cc1ccc(-n2ncc3c(NCCCn4ccnc4)ncnc32)c(C)c1 | 0% | u | u | 20 | u | -12%
COc1ccc(C=NNC(=S)Nc2ccc(F)cc2)cc1OC | -10% | 3.3µM* | 2.1µM* | 16 | x | -6%
Cc1ccc2c(c1)N(CC(=O)NCCc1ccccc1)C(=O)c1cccnc1O2 | 2% | 8% | 0% | 22 | 7% | 1%
CCCCc1cc(=O)oc2cc(C)c3c(C)coc3c12 | x | 15µM* | u | x | x | x
CC(Sc1ccccc1)C(=O)N1CCN(S(=O)(=O)c2ccccc2F)CC1 (centres undefined) | -4% | -12% | -15% | -7 | -10% | -4%
Nc1nc(N)c2[nH]c(=S)[nH]c2n1 | -8% | -19% | -2% | 5 | x | -3%
Cc1cc(NCCCCO)n2c(nc3ccccc32)c1C#N | u | -22% | -20% | -24 | 2% | -21%
CCCCCCSc1ccc([C@@H]2[C@@H]3C(=O)N(CC)C(=O)[C@@H]3[C@]3(C(=O)OC)CCCCN23)cc1 | 5% | 18µM* | 21µM* | -17 | -6% | 0%
CCOc1ccccc1N(CC(=O)Nc1cccc(OC)c1)S(=O)(=O)c1ccccc1 | -4% | 29µM* | u | 10 | 0% | 2%
O=C(C=Cc1ccccc1F)c1ccccc1 | u | u | u | -65* | x | u
CC(C)C(=O)N(Cc1cc2ccccc2[nH]c1=O)C(C)(C)C | 2% | -18% | 21µM* | 11 | 22% | 21%
c1ccc(-c2ccnc3nc(N4CCN(c5ccccc5)CC4)nn23)cc1 | 1% | 18µM* | 21µM* | -9 | -1% | -6%
COc1ccc(C(=O)Nc2ccc(N3CCN(C(C)=O)CC3)cc2)cc1[N+](=O)[O-] | x | x | x | x | 3% | x
COc1ccccc1CNC(=O)c1oc2ccc(S(=O)(=O)N3CCCCC3)cc2c1C | x | 6.5µM* | 7.3µM* | x | x | x
O=C(c1ccccc1Cl)n1nc(-c2cccnc2)nc1NCc1ccc(F)cc1 | x | -19% | u | x | x | x
COc1cc2c(cc1OC)C(C)N(C(=O)c1cc3c(=O)oc4ccc(C)cc4c3s1)CC2 (centres undefined) | 3% | 13µM* | 15µM* | -11 | u | -1%
Cc1[nH]c2ccccc2c1N=Nc1ccccc1F | u | u | u | u | 3% | u
CCCc1cc(=O)oc2cc(OCC(=O)NCCCn3ccnc3)c(Cl)cc12 | 16% | -26% | -28% | u | 7% | 5%
O=C(COC(=O)c1ccccn1)Nc1ccc2c(c1)OCCO2 | 2% | -1% | 3% | 25 | u | 6%
COc1ccc(NC(=O)CSc2nnc3c4c(nc(-c5ccccc5)n23)CC(C)(C)OC4)cc1 | -17% | u | u | 0 | 18µM* | -6%
COc1cccc(C(C)(O)c2nc(-c3cccc(NC(C)=O)c3)cs2)c1 (centres undefined) | -4% | u | u | 5 | x | 1%
CC(C)NC(=O)C1(C)CSCC(=O)N1CCOc1ccccc1 (centres undefined) | 7% | 24% | 8% | -5 | x | -7%
SMILES | HT1080 IDH1KD tx | TDP1 cell CPT | DT40 TDP1 no CPT | IL1B secr inh | ELG1 repair inh | HT1080-NT tox
CCOc1ccc(N=C/C=C/c2ccccc2)c(O)c1 | 3% | 18µM* | 18µM* | -6 | u | -2%
COc1ccc(C(C(=O)NC2CCCC2)N(C(=O)c2snc(-c3ccc(F)cc3)c2N)c2cccc(F)c2)cc1 (centres undefined) | 0% | 6.5µM* | 7.3µM* | 40 | 4% | -2%
Cc1cc(C)nc(SCNC(=O)c2ccccc2)n1 | 7.1µM* | -1% | 20% | 9 | 13% | 5µM*
COc1cc(OC)cc(-c2c(-c3cccs3)c3cc(-c4ccc(OC)c(F)c4)ccc3n2C)c1 | -4% | u | 18µM* | -3 | 15% | -1%
COc1ccc(-n2c(=O)c3c4c(sc3n(Cc3ccccc3)c2=O)CN(C(C)=O)CC4)cc1OC | x | 3% | -19% | x | x | x
O=C1NC[C@@H](CCCCN2C[C@H](Cc3ccc(O)cc3)N(CCC3CCCCC3)C(=O)C2=O)N(CCc2ccc(O)cc2)C1=O | 18% | 12% | 2% | -8 | x | 18%
COc1nc(N)nc(N)c1NS(=O)(=O)c1ccc(C)cc1 | 1% | -2% | 13% | 24 | 0% | 4%
CN(C(=O)c1cccc(NC(=O)Cc2cccc(NC(=O)C3CCN(C(=O)C4CCCC4)CC3)c2)c1)C1CC1 | 3% | -20% | -28% | -19 | x | 0%
COc1cc([C@@H]2c3cc4c(cc3[C@@H](O[C@@H]3O[C@H]5CO[C@@H](C)O[C@@H]5[C@@H](O)[C@H]3O)[C@@H]3COC(=O)[C@@H]23)OCO4)cc(OC)c1O | x | u | 0.13µM* | x | x | x
Cc1ccc(NC(=O)N2CCN(c3nnc(C)c4c(C)n(-c5ccccc5)nc34)CC2)cc1Cl | x | -25% | -6% | x | x | x
COc1ccccc1CN1CCN(Cc2nc(-c3ccccc3)no2)CC1 | 0% | -10% | 0% | 34 | u | -1%
CCCCC(=O)NC(=S)NNC(=O)CCc1ccccc1 | -2% | 21µM* | 21µM* | 174 | 0% | 3%
COc1ccccc1N/C(N)=N/c1nc(C)cc(C)n1 | -3% | u | u | -8 | 1% | -12%
COc1ccc(-c2csc(/C(C#N)=C(\O)CSc3nccn3C)n2)cc1OC | -7% | u | 15µM* | -15 | 12% | -11%
C[C@@H](NC(=O)c1ncn2c1c(=O)[nH]c1cccnc12)c1ccccc1 | -9% | -2% | -14% | 46 | x | -8%
COc1ccc(OC)c(CNc2ncc(-c3ccc(F)cc3)n2C)c1 | -1% | u | u | -18 | 3% | 3%
